IDE cell activ: human IDE activators in live cells, primary screen, fluorescence polarization, HEK cells, FAbeta-B substrate | Insulin-degrading enzyme (Homo sapiens), P14735 | FAbeta-B cleavage; 0% vehicle, 100% cell-free pure enzyme wells | activation, % at 5.96 µM | hit rate 0.073% among 340,000;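 active means activation above the mean of all tested compounds plus 3 SD, set per screening campaign, cut at about 17% in these data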
LANA-H2B inh: blockers of LANA interaction with H2A/H2B – biochemical, FP readout, HTS, primary screen; hit rate 0.6% among 320,000; Protein LANA1 (Human herpesvirus 8 type P (isolate GK18)), Q9QR71; inhibition, % (no concentration beside the values); cell-free LANA-H2A/H2B peptide, fluorescence polarization; in the data active means inhibition mostly above about 10%, no sharp cut-off; inactive means mostly below about 6.7%
HDAC3 inh: HDAC3 deacetylase inhibitors, primary screen, biochemical, fluorescence, cell-free homogeneous | Histone deacetylase 3 (Homo sapiens), O15379 | recombinant HDAC3, fluorogenic peptide/trypsin coupled | inhibition, % at 8.3 µM | hit rate 0.15% among 320,000; in the data active means inhibition above about 26%, passing the limit was not always enough
IDE cell inh: human IDE inhibitors in live cells, primary screen, fluorescence polarization, HEK cells, FAbetaB substrate | Insulin-degrading enzyme (Homo sapiens), P14735 | FAbetaB cleavage | inhibition, % at 5.59 µM | hit rate 0.41% among 320,000 | AID 434962, 2010;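 active means percent inhibition above the average of all tested compounds plus 3 SD, set per screening campaign, cut at about 16% in these data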;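 further: IDE supplied by intact live HEK cells; FP after avidin binding of uncleaved biotin substrate so inhibition keeps polarization high; 0% = DMSO wells and 100% = 60 µM reference IDE inhibitor Ii1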
SUMO Mot1 rescue: yeast Mot1-301 growth rescue at high temperature, primary screen, SUMOylation pathway inhibitor project, S. cerevisiae, ATP luminescence, 38.5C; S. cerevisiae Mot1-301 growth rescue; percent above DMSO median, 100 means doubled; growth rescue, % at 18.8 µM; hit rate 1% among 320,000;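 active means every valid replicate shows activation above 250% relative to neutral control wells; inactive means the rest, any valid replicate at or below 250%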;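 further: OY570 slx delta 5 strain wells were the positive control but not used for scaling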
IDE inh confirm: human IDE inhibitors in live cells, confirmation, fluorescence polarization, HEK cells, FAbetaB substrate; shares compounds with IDE cell inh; FAbetaB cleavage; inhibition, % at 5.59 µM; hit rate 51% among 1,200; AID 435028, 2010;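 active means mean inhibition across triplicate wells above the cutoff set by the earlier primary insulin-degrading enzyme screen, cut at about 16% in these data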;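 further: 0% = DMSO wells and 100% = 60 µM reference IDE inhibitor Ii1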
HEK cytotox: cytotoxicity in HEK cells, cytotoxicity control for IDE inhibitor project, cell-based, luminescence | shares compounds with IDE cell inh | HEK293 cytotoxicity, ATP luminescence | inhibition, % at 5.59 µM | hit rate 28% among 1,200; in the data active means inhibition above about 22%;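 further: 0% = vehicle wells and 100% = reference cytotoxic drug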
* marks the source's active call; other numbers are inactive results; / = not tested or not shown. Shown are actives, neighbours in structure and some others; about 2.1% of the full set was active somewhere.

SMILES	IDE cell activ	LANA-H2B inh	HDAC3 inh	IDE cell inh	SUMO Mot1 rescue	IDE inh confirm	HEK cytotox
CCCCNc1c2c3c(cccc3n(C)c1=O)C(=O)c1ccccc1-2	30*	23*	15	103*	-1	26*	32*
COc1ccccc1N1CCN(C(=O)c2cc(N3C(=O)C4C5CCC(C5)C4C3=O)ccc2Cl)CC1 (stereo not given)	-16	-4	-5	31*	-17	21*	11
Cc1nc(Nc2nc(CSc3nc4ccccc4[nH]3)cc(=O)[nH]2)nc2ccccc12	-38	-7	0	45*	-16	10	42*
CCOC(=O)C1=C(CSc2nc3c(cc2C#N)CCC3)OC(N)=C(C#N)C1c1ccccc1 (stereo not given)	-8	8	10	17*	-24	0	8
CN(CC(=O)Nc1ccc(F)cc1)C(=O)COC(=O)C1=COCCO1	4	4	2	2	12	/	/
COc1ccc(NC(C)=O)cc1NC(=O)c1cccc(S(=O)(=O)N2CCc3ccccc32)c1	1	-1	6	3	-17	/	/
O=C1/C(=C\c2ccc(O)cc2)SC(=S)N1Cc1ccccc1	-91	-17	8	77*	29	137*	11
CCOC(=O)/C(=C/C=C1\Sc2cc(OCC)c(OCC)cc2N1CC)C(C)=O	-128	-22	2	163*	15	92*	25*
O=c1[nH]cnc2c1ncn2-c1ccc(N(CCO)CCO)cc1	4	/	/	/	/	/	/
CCCCOc1ncnc2c1[nH]c1ccc(OC)cc12	/	0	-11	21*	7	3	38*
COc1cc2c(C#CCCCO)c(-c3ccsc3)oc(=O)c2cc1OC	-4	-2	-6	-2	11	/	/
Cc1nn(-c2ccccc2)c2nc(C(F)F)cc(C(F)F)c12	9	0	-2	-1	4	/	/
CCOC(=O)C1C(=O)NC(SCC(N)=O)=C(C#N)C1c1ccccc1OCC (stereo not given)	-34	-2	3	37*	7	31*	6
C/C(CC(=O)Nc1ccc2ccccc2c1)=N\NC(=O)c1ccc(O)c(O)c1	3	-3	2	7	-14	/	/
CC(=O)c1ccc(NC(=S)NCCCN2CCOCC2)cc1	1	-1	-1	-1	-2	/	/
O=c1[nH]c(SCc2ccccc2Cl)nc2c1CCCC2	2	-1	0	0	-1	/	/
COc1ccc(C(=O)Nc2ccccc2C(=O)NCCN2CCOCC2)cc1	2	-2	3	7	10	/	/
N#C/C(=C\c1c[nH]c2ccccc12)c1nnc2n1CCCCC2	-15	0	7	7	0	/	/
Cc1ccc(NC(=O)c2scc3c2CCCC3)cc1	3	3	15	-2	3	/	/
CCOC(=O)N1CCN(S(=O)(=O)N2CCCC(C(=O)NC(C)c3ccccc3)C2)CC1 (stereo not given)	-1	1	-3	18*	116	7	10
CC(=Nc1ccc(C)cc1)c1sc2ccccc2c1O	-46	-5	14	25*	30	44*	19
CCCN1C(=O)/C(=C/c2ccc(N3CCCC3)c(C)c2)NC1=S	-110	-22	3	95*	66	128*	27*
O=C(CCc1ccccc1)N1CCN(c2ccc(F)cc2)CC1	-1	5	3	2	8	/	/
Cc1ccc(S(=O)(=O)Nc2ccc3oc(=O)sc3c2)c(C)c1	-3	1	5	18*	-8	7	4
COc1c(O)ccc(/C=C(\C#N)c2nc3ccccc3[nH]2)c1[N+](=O)[O-]	4	4	10	17*	-1	3	4
SMILES	IDE cell activ	LANA-H2B inh	HDAC3 inh	IDE cell inh	SUMO Mot1 rescue	IDE inh confirm	HEK cytotox
CCN1CCN(c2ccc(S(=O)(=O)N3CCOCC3)cc2NC(=O)/C=C/c2cccc(OC)c2OC)CC1	5	0	-4	-1	-8	/	/
COc1cc(CNC2CCCCCC2)cc(OC)c1OC	-7	-4	-13	0	1	/	/
Cn1c(SCC(=O)NC2CCCC2)nnc1C(F)(F)F	7	0	0	-3	-7	/	/
CCC1CCCN1Cn1cnc2c([nH]c3ccc(Cl)cc32)c1=O (stereo not given)	-3	1	3	17*	-21	1	21
CCN1CCN(Cc2ccc(NC(=O)c3ccc(C)c(NC(=O)c4nccnc4N)c3)cc2C(F)(F)F)CC1	2	-2	1	-2	10	/	/
COc1ccc(C(=O)N(C)Cc2cnn(Cc3ccccc3)c2)cc1S(=O)(=O)N1CCOCC1	7	1	-2	-3	-14	/	/
COc1ccccc1C(=O)NCC(C)(C)CN=C1NS(=O)(=O)c2ccccc21	-2	5	1	-1	30	/	/
Cc1nn(C)c(Sc2ccccc2N)c1[N+](=O)[O-]	-5	1	4	28*	-5	4	5
O=[N+]([O-])c1cc(S(=O)(=O)NCCN2CCOCC2)ccc1Cl	0	5	-2	2	67	/	/
CCN1C(=O)/C(=C/C=C2/Sc3ccc4ccccc4c3N2CCO)SC1=S	-6	-4	-2	24*	-14	9	13
COc1ccc(NC(=O)CCC(=O)N2CCOCC2)c([N+](=O)[O-])c1	3	5	1	-6	12	/	/
CCCc1cc(=O)oc2c3c(cc(OCC(=O)NCc4ccncc4)c12)OC(C)(C)CC3	-25	23	-76	23*	-19	8	25*
COC(=O)[C@@H]1C[C@H]2CC[C@H](O)C[C@H]2N1Cc1ccccc1OS(=O)(=O)c1ccc(C)cc1	1	-1	-1	-3	-3	/	/
COc1cccc(C(=O)Nc2nc(-c3ccncc3)cs2)c1	-12	7	8	26*	13	12	11
NC(=S)N/N=C/c1ccccc1O	2	-8	1	-1	-6	/	/
COc1ccccc1C(=O)NCC(=O)OC(C)C(=O)NC1CCCCC1C (stereo not given)	3	0	4	-1	-15	/	/
CC1CN(C(=O)C2CC(=O)N(c3ccc(Cl)cc3)C2)CC(C)O1 (stereo not given)	2	0	0	3	242	/	/
COc1cc(NC(=O)C2=C(C)OCCS2)c(Cl)cc1C(=O)NCCN(C)C	5	0	5	4	356	/	/
CCN1CCc2c(sc(NC(=O)Nc3ccc(Cl)c(Cl)c3)c2C(N)=O)C1	-124	-13	4	110*	8	58*	20
CC1CCCC(C)N1CCCNC(=O)C(=O)Nc1ccc2nc3n(c(=O)c2c1)CCCCC3 (stereo not given)	-1	1	7	-4	19	/	/

Screening data deposited in PubChem by several laboratories.
